ALDH1A1 inh – qHTS Assay for Inhibitors of Aldehyde Dehydrogenase 1 (ALDH1A1); Purified ALDH1A1, NADH fluorescence, propionaldehyde substrate; Aldehyde dehydrogenase 1A1 (Homo sapiens), P00352; Potency, µM (titrated, usually from 75.3 µM), for inactives: at the highest dose activity, negative = inhibition, actives largely listed as inhibitors; 220,000 tested, 7.3% active; active = well fitted inhibition curve with a large enough effect, not every such curve was filed as active; inconclusive = small, poorly fitted or top-dose-only effect, or another doubt; inactive = no such curve, though single readings can be large or run the other way;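 note: potency is the fitted concentration of half-maximal effect; plate controls were no enzyme wells and a reference inhibitor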
JMJD2E inh – qHTS Assay for Inhibitors of Human Jumonji Domain Containing 2E (JMJD2E); Lysine-specific demethylase 4E (Homo sapiens), B2RXH2; JMJD2E catalytic domain, FDH-coupled NADH fluorescence (FDH is formaldehyde dehydrogenase); Potency, µM (doses to about 57.1 µM), for inactives: at the top dose activity change, negative = inhibition, usual class: inhibitors; 230,000 tested, 1.6% active; AID 2147, 2009; active = well fitted inhibition curve with a large enough effect, not every such curve was filed as active; inconclusive = small, poorly fitted or top-dose-only effect, or another doubt; inactive = no such curve, though single readings can be large or run the other way;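 note: potency is the fitted concentration of half-maximal effect; 0% = wells with enzyme and -100% = buffer wells without enzyme; nearly all actives have a fitted effect of over 50% in size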
Target sequence (B2RXH2 1-337 limits assumed): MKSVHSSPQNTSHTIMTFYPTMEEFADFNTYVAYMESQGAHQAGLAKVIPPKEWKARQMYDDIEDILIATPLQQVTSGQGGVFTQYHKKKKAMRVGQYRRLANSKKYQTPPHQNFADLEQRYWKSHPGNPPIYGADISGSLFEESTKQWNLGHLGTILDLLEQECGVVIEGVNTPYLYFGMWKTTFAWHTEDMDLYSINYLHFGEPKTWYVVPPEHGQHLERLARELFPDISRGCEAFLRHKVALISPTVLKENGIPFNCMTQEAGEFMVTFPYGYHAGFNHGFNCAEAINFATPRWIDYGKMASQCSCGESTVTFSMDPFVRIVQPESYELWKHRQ
LMNA splice mod – qHTS Assay for Modulators of Lamin A Splicing; HeLa LMNA splicing GFP/RFP minigene ratio, 48 h; AID 1487, 2009; 200,000 tested, 0.01% active; Potency, µM (doses to about 46.1 µM), for the others: at the highest dose ratio change, negative = inhibition, actives largely listed as inhibitors; active = well fitted inhibition curve with a large enough effect in the signal ratio, with a control signal flat, not every such curve was filed as active; inconclusive = small, poorly fitted or top-dose-only effect, or effect the other way, or a change in a side signal; the % refers to the signal ratio; note: potency is the fitted concentration of half-maximal effect; % is set by controls: 0 for no effect and ±100 for the full control effect
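S3 HeLa stable clones carrying a lamin A-EGFP splicing minigene plus DsRed2 were seeded at 600 cells/well in Opti-MEM with 2% FBS, pin-dosed and incubated 48 h at 37°C. Acumen cytometry (488 nm) gave the GFP/RFP total-intensity ratio.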
miR-21 reporter – qHTS Assay for Modulators of miRNAs and/orActivators of miR-21; 340,000 tested, under 10 active; AID 2288, 2010; Potency, µM (titrated, usually from 38.3 µM), for inactives: at the top dose activity change, positive = activation, hits mostly activators; HeLa miR-21 FLuc reporter, luciferase, 48 h;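 note: % of control where 0% means no effect; miR-21 action dims this reporter so a rising signal means less miR-21 action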
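HeLa cells endogenously expressing miR-21, stably carrying CMV-driven firefly luciferase with a downstream miR-21 binding site, 2000 cells/well. Titrations up to approximately 40 uM, 48 hours; luciferase luminescence read.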
G9a block – qHTS Assay for Inhibitors of Histone Lysine Methyltransferase G9a | G9a H3K9 monomethylation, AlphaScreen, 2 h | Potency, µM (titrated, usually from 102 µM), for inactives: at the highest dose activity, negative = inhibition, usual class: inhibitors | Histone-lysine N-methyltransferase EHMT2 (Homo sapiens), Q96KQ7 | 350,000 tested, 8.8% active; note: potency is the fitted concentration of half-maximal effect; % is set by controls: 0 for no effect and ±100 for the full control effect; nearly all actives have a fitted effect of over 75% in size
Target sequence (Q96KQ7 913-1193 limits assumed): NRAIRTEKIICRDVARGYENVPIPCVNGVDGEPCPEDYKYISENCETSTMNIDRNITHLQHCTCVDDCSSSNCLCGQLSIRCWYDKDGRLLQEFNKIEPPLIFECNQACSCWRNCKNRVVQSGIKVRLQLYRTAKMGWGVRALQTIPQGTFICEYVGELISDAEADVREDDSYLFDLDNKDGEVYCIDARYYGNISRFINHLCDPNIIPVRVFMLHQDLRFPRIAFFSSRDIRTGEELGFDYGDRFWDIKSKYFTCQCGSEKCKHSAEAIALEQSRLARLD
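Chemiluminescent proximity detection of H3K9 monomethylation, read after 10 min bead incubation in the dark. Reaction: 20 nM G9a, 500 nM biotin-H3K9 peptide, 20 uM SAM cofactor, 2 h, room temperature, following 15 min enzyme-compound preincubation.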
Sfp PPTase inh – qHTS Assay for Inhibitors of Bacillus subtilis Sfp phosphopantetheinyl transferase (PPTase). 310,000 tested, 3.5% active. 4'-phosphopantetheinyl transferase ffp (Bacillus subtilis), Q9F4F7. AID 1490, 2009. Biochemical Sfp PPTase activity, qHTS. Potency, µM, for inactives: largest response in the series, negative = inhibition, actives largely listed as inhibitors;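 note: the enzyme is Sfp with the accession as filed and its product quenches rhodamine fluorescence; potency is the fitted concentration of half-maximal effect; 0% = enzyme reaction without inhibitor and -100% = no enzyme wells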
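With Hepes-Na pH 7.6 buffer containing 10 mM MgCl2, Sfp (15 nM) modified BHQ-2-YbbR (12.5 uM) using rhodamine-CoA (5 uM). Two reads 30 minutes apart at 525/598 nm yielded each well's rate.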
Starred values were filed as active, the others as inactive; [ ] = remark or other dose. This is a sample that favours compounds with a hit; in the whole collection about 13% have one here. Unless noted, calls come from the whole dose curve; as a rule, active = well fitted curve in the direction sought with a large enough effect; inconclusive = small, poorly fitted or top-dose-only effect, or another doubt; inactive = no such curve, though single readings can be large; an effect the other way counts as inactive or inconclusive.

How did COC(=O)c1ccc(C(=O)O)nc1 do in these assays?
JMJD2E inh: inconclusive; miR-21 reporter: 1%; Sfp PPTase inh: 79µM*

Results for Cc1cc(C(=O)N/N=C/c2ccc(O)c(O)c2O)c(C)n1-c1ccccc1 ?
ALDH1A1 inh: -2%; JMJD2E inh: 2%; miR-21 reporter: -21%; G9a block: 10µM*; Sfp PPTase inh: 8.9µM*

Results for Cc1cc(C)cc(-n2c(=O)c3sccc3n(CC(=O)NCc3ccco3)c2=O)c1 ?
ALDH1A1 inh: 11%; JMJD2E inh: -2%; LMNA splice mod: 14%; miR-21 reporter: 1%; G9a block: -24%; Sfp PPTase inh: 8%

Results for COC(=O)[C@@]1(Cc2ccc(OC)cc2)[C@H]2c3cc(C(=O)N4CCCC4)n(CCc4ccccn4)c3C[C@H]2CN1C(=O)c1ccccc1 ?
ALDH1A1 inh: -4%; JMJD2E inh: 5%; Sfp PPTase inh: -3%

How did CCCCOCCO do in these assays?
ALDH1A1 inh: -6%

Results for COc1ccc(N2C(=O)CC(N3CCN(c4ccc(S(=O)(=O)N5CCCC5)cc4)CC3)C2=O)cc1 (stereo not drawn) ?
ALDH1A1 inh: 22µM*; JMJD2E inh: 2%; LMNA splice mod: 5%; miR-21 reporter: 1%; G9a block: inconclusive; Sfp PPTase inh: -7%

Results for Cc1ccc(S(=O)(=O)c2nc(N3CCOCC3)sc2Cl)cc1 ?
ALDH1A1 inh: inconclusive; JMJD2E inh: inconclusive; LMNA splice mod: -1%; miR-21 reporter: -10%; G9a block: 6.3µM*; Sfp PPTase inh: 50µM*

Results for CCOC(=O)c1cc2c(C)n(-c3ccc(C)cc3)c(C)c2ccc1=O ?
ALDH1A1 inh: -1%; JMJD2E inh: -9%; LMNA splice mod: inconclusive; miR-21 reporter: 3%; Sfp PPTase inh: -75%

What do the screens show for `O=Cc1ccc(-c2nc3ccccc3s2)o1`?
ALDH1A1 inh: inconclusive; JMJD2E inh: inconclusive; LMNA splice mod: -6%[46 µM]; miR-21 reporter: -44%; G9a block: -2%; Sfp PPTase inh: 2%

Results for COc1cc2c3nnc(-c4ccc(F)cc4)c-3cn(Cc3ccc(F)cc3)c2cc1OC ?
ALDH1A1 inh: inconclusive; JMJD2E inh: inconclusive; LMNA splice mod: inconclusive; miR-21 reporter: 1%; G9a block: 50µM*; Sfp PPTase inh: -8%

How did CC(=O)Nc1ccc(NC(=O)COC(=O)c2c3c(nc4ccccc24)CCN(Cc2ccccc2)C3)cc1 do in these assays?
ALDH1A1 inh: 7.1µM*; JMJD2E inh: -3%; LMNA splice mod: inconclusive; miR-21 reporter: 0%; G9a block: 50µM*; Sfp PPTase inh: 4%

How did COc1ccc(N(Cc2cc3cccc(C)c3[nH]c2=O)C(=O)c2cccc(Cl)c2)cc1 do in these assays?
miR-21 reporter: 27%; G9a block: -45%[59 µM]

What do the screens show for `O=C(OC(C(=O)Nc1cccc(C(F)(F)F)c1)c1ccccc1)C1CCCCC1` (stereo not drawn)?
ALDH1A1 inh: 14µM*; JMJD2E inh: -7%; LMNA splice mod: inconclusive; miR-21 reporter: -3%; G9a block: 21%[59 µM]; Sfp PPTase inh: 27%

How did O=c1c(-c2ccc(Cl)cc2)nc2cnc(N3CCNCC3)nc2n1-c1ccccc1 do in these assays?
ALDH1A1 inh: inconclusive; LMNA splice mod: inconclusive; G9a block: -1%[0.501 µM]; Sfp PPTase inh: -18%

Results for Cc1[nH]c2ccccc2c1SCCNC(=O)c1ccc(Br)o1 ?
ALDH1A1 inh: -2%; JMJD2E inh: -1%; LMNA splice mod: inconclusive; miR-21 reporter: 7%; G9a block: -19%[59 µM]; Sfp PPTase inh: -17%

Results for O=C(COC(=O)C1CCCCC1)Nc1ccc(N2CCCCC2)cc1 ?
ALDH1A1 inh: -8%; JMJD2E inh: 3%; LMNA splice mod: -1%; miR-21 reporter: -17%; G9a block: 11µM*; Sfp PPTase inh: -4%

What do the screens show for `C(=N\Nc1ccccc1)/c1ccc(N2CCOCC2)cc1`?
ALDH1A1 inh: 6.3µM*; JMJD2E inh: inconclusive; LMNA splice mod: 9%; miR-21 reporter: -43%; G9a block: 4µM*; Sfp PPTase inh: -2%

Results for O=C(NCCSc1ccccc1)c1ccc(Br)cc1 ?
ALDH1A1 inh: -4%; JMJD2E inh: 9%; LMNA splice mod: -8%; miR-21 reporter: -38%; G9a block: 13%[59 µM]; Sfp PPTase inh: 2%

What do the screens show for `CC(C)(C)n1nnnc1C(c1cccs1)N1CCCC2(CCCCC2)C1` (stereo not drawn)?
ALDH1A1 inh: 5%; JMJD2E inh: 1%; LMNA splice mod: inconclusive; miR-21 reporter: -1%; G9a block: 19%[59 µM]; Sfp PPTase inh: 2%

How did COc1cc(NC(=O)c2cccc(COCC(F)(F)C(F)F)c2)cc(OC)c1OC do in these assays?
ALDH1A1 inh: 12%; JMJD2E inh: -5%; LMNA splice mod: inconclusive; miR-21 reporter: 4%; G9a block: -7%; Sfp PPTase inh: 5%

How did CCc1ccc(OCCNc2cc(N3CCNC(C)C3)ccc2[N+](=O)[O-])cc1 (stereo not drawn) do in these assays?
G9a block: 4%[2.33 µM]

How did COCCSc1nnc(NS(=O)(=O)c2ccc(F)cc2)s1 do in these assays?
ALDH1A1 inh: -19%; JMJD2E inh: -12%; LMNA splice mod: 15%[46 µM]; miR-21 reporter: -2%; G9a block: 32µM*; Sfp PPTase inh: -8%

Results for O=C1C(Cl)=C(Nc2ccccc2)C(=O)c2ccccc21 ?
ALDH1A1 inh: 8%; JMJD2E inh: 0%; LMNA splice mod: inconclusive; miR-21 reporter: -14%; G9a block: inconclusive; Sfp PPTase inh: 1%

Results for O=C(CNc1ccc(Br)cc1)c1ccc(O)cc1 ?
ALDH1A1 inh: 11µM*; JMJD2E inh: -2%; miR-21 reporter: -1%; G9a block: 45µM*; Sfp PPTase inh: 40µM*

How did CCOc1ccccc1C1C(C#N)=C(N)Oc2cc(C)n(Cc3ccccn3)c(=O)c21 (stereo not drawn) do in these assays?
ALDH1A1 inh: -2%; JMJD2E inh: -26%; LMNA splice mod: 5%; miR-21 reporter: -5%; G9a block: 50µM*; Sfp PPTase inh: -13%

How did C=C(C)CNC(=S)Nc1nc2c(cc1C(=O)OCC)CCCC2 do in these assays?
ALDH1A1 inh: 1µM*; JMJD2E inh: inconclusive; LMNA splice mod: 2%; miR-21 reporter: -46%; G9a block: inconclusive; Sfp PPTase inh: 23%

What do the screens show for `Cc1ccc(C)c2nc3sc(C(=O)N4CCCc5ccccc54)c(N)c3cc12`?
ALDH1A1 inh: -7%; JMJD2E inh: -2%; LMNA splice mod: 19%; miR-21 reporter: 1%; G9a block: inconclusive; Sfp PPTase inh: -4%

How did O=C(NC1CC2CCCC(C1)N2Cc1ccccc1)C1CCCCC1 (stereo not drawn) do in these assays?
ALDH1A1 inh: 6%; JMJD2E inh: 14%; LMNA splice mod: inconclusive; miR-21 reporter: -1%; G9a block: 17%; Sfp PPTase inh: 22%

What do the screens show for `CCOc1ccc(N(CC)S(=O)(=O)N2CCCC(C(=O)NCCc3ccccc3OC)C2)cc1` (stereo not drawn)?
miR-21 reporter: 19%; G9a block: -5%[59 µM]

Screening data as filed in PubChem.
